We go through 28 molecules from the supplement of paper PMC7366291.

Structures are written as SMILES. Counter-ions that a name gives are not always drawn. ± gives the standard deviation or the standard deviation of the averaged measurements.

Settings in all cases: 25 µM; exposure: 24-48 hpf
Assay [1] concerns Danio rerio Tg(wt1b:EGFP) embryo, pronephros. Nature of the assay: glomerular separation, fold change vs DMSO control; higher = glomeruli further apart (abnormal). In a few lines: (§1)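 From 24 to 48 hpf, at 28.5°C, dechorionated Tg(wt1b:EGFP) zebrafish embryos sat in HEPES-buffered E3 with 0.003% PTU carrying 25 μM compound and 0.5% DMSO. Their pronephroi were imaged dorsally in 96-well plates filled with agarose, using 470 nm light and 10 z-slices. A Fiji macro measured distances and angles between 16 reference points that were set manually on maximum projections, and any value more than 2 SD from its feature mean was excluded. Features are expressed as fold change relative to the mean of DMSO-treated embryos imaged on the same day.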

Assay [2] has the same test system. Nature of the assay: glomerular width (mean of left and right), fold change vs DMSO control; higher = wider glomerulus. In a few lines: as §1
The test system is the same in assay [3]. Nature of the assay: fraction of imaged embryos annotated as normal kidney; higher = less nephrotoxic; extreme values may be limits of the assay. The method in brief:
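The value given is the share of embryos in each treatment scored as having a normal kidney. To obtain it, dechorionated Tg(wt1b:EGFP) zebrafish embryos were treated from 24 to 48 hpf at 28.5°C with 25 μM compound in 0.5% DMSO, in 5 mM HEPES-buffered E3 with 0.003% PTU. Pronephroi were imaged by widefield fluorescence (470 nm, 10 z-slices), and every embryo was annotated by hand from maximum projections.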

The test system is the same in assay [4]. Nature of the assay: pronephric angle neck segment to proximal convoluted tubule (mean of left and right), fold change vs DMSO control; higher = larger pronephric angle. In a few lines: as §1

`COc1cc2nc(N3CCN(C(=O)C4COc5ccccc5O4)CC3)nc(N)c2cc1OC` (configuration not stated) [Doxazosin mesylate] registered a glomerular separation in assay [1] of 0.958 ± 0.6. Further, the glomerular width in assay [2] was 0.965 ± 0.026. Besides, in assay [3], the “fraction of imaged embryos annotated as normal kidney” value (shortened to “fraction of imaged embryos annotated”) stood at 1. Moreover, in assay [4], the “pronephric angle neck segment” value was 1.007 ± 0.003.

Turning to `N[C@@H](C(=O)N[C@@H]1C(=O)N2C(C(=O)O)=C(Cl)CS[C@H]12)c1ccccc1` [Cefaclor hydrate], the glomerular separation in assay [1] turned out to be 1 ± 0.21. The glomerular width in assay [2] worked out at 0.95 ± 0.093. Besides, the “fraction of imaged embryos annotated” value in assay [3] was determined as 0.833. In assay [4], the “pronephric angle neck segment” value came to 1.01 ± 0.028.

`CC(C)(C)NC(=O)[C@H]1CC[C@H]2[C@@H]3CC[C@H]4NC(=O)C=C[C@]4(C)[C@H]3CC[C@]12C` [Finasteride] returned a glomerular separation in assay [1] of 0.797 ± 0.34. Further, in assay [2], the glomerular width was found to be 0.937 ± 0.018. Moreover, the “fraction of imaged embryos annotated” value in assay [3] turned out to be 0.917. For the same molecule, in assay [4], the “pronephric angle neck segment” value worked out at 1.04 ± 0.023.

Regarding `NCCCC(O)(P(=O)(O)O)P(=O)(O)O` [Alendronate sodium], the glomerular separation in assay [1] came to 0.796 ± 0.25. The glomerular width in assay [2] worked out at 0.984 ± 0.03. Further, the “fraction of imaged embryos annotated” value in assay [3] stood at 0.833. In assay [4], the “pronephric angle neck segment” value came out at 1 ± 0.041.

On to `Nc1ccc(S(N)(=O)=O)cc1` [Sulfanilamide], for which, in assay [1], the glomerular separation came out at 0.646 ± 0.14. In addition, in assay [2], the glomerular width is 1 ± 0.063. The “fraction of imaged embryos annotated” value in assay [3] is 0.833. In assay [4], the “pronephric angle neck segment” value came out at 0.996 ± 0.0089.

The molecule `O=C1[C@H]2CCCC[C@H]2C(=O)N1CCCCN1CCN(c2nsc3ccccc23)CC1` [Perospirone] showed a glomerular separation in assay [1] of 1.25 ± 0.36. In addition, the glomerular width in assay [2] amounted to 0.9761 ± 0.0054. In assay [3], the “fraction of imaged embryos annotated” value was 1. For the same molecule, the “pronephric angle neck segment” value in assay [4] is 1.05 ± 0.017.

In assay [1], `CCn1cc(C(=O)O)c(=O)c2cc(F)c(N3CCNC(C)C3)c(F)c21` (configuration not stated) [Lomefloxacin hydrochloride] returned a glomerular separation of 1.54 ± 1.1. This molecule gave a glomerular width in assay [2] of 0.974 ± 0.12. For the same molecule, the “fraction of imaged embryos annotated” value in assay [3] came out at 0.5. Moreover, the “pronephric angle neck segment” value in assay [4] came out at 1.12 ± 0.037.

`CC(=O)Oc1ccccc1C(=O)Oc1ccccc1C(=O)O` [Acetylsalicylsalicylic acid] showed a glomerular separation in assay [1] of 1.33 ± 0.59. The same molecule yielded a glomerular width in assay [2] of 0.971 ± 0.085. Moreover, in assay [3], the “fraction of imaged embryos annotated” value worked out at 0.833. Moreover, the “pronephric angle neck segment” value in assay [4] came to 1.017 ± 0.0041.

`COc1ccccc1OCC(O)CN1CCN(CC(=O)Nc2c(C)cccc2C)CC1` (configuration not stated) [Ranolazine]: the glomerular separation in assay [1] was 0.739 ± 0.33. Moreover, in assay [2], the glomerular width is 1.021 ± 0.0091. Further, the “fraction of imaged embryos annotated” value in assay [3] was 0.833. Besides, in assay [4], the “pronephric angle neck segment” value turned out to be 1.01 ± 0.029.

In the case of `CC1CNc2c(cccc2S(=O)(=O)N[C@@H](CCCNC(=N)N)C(=O)N2CC[C@@H](C)C[C@@H]2C(=O)O)C1` (some centres not stated) [Argatroban], in assay [1], the glomerular separation was determined as 1.4 ± 1. In assay [2], this molecule showed a glomerular width of 0.949 ± 0.041. Besides, the “fraction of imaged embryos annotated” value in assay [3] was found to be 0.909. In assay [4], the “pronephric angle neck segment” value amounted to 0.997 ± 0.04.

For `CCCCCCC[N+](CC)(CC)CCCCc1ccc(Cl)cc1` [Clofilium tosylate], the glomerular separation in assay [1] was 0.78 ± 0.37. For the same molecule, the glomerular width in assay [2] is 1.04 ± 0.059. Further, in assay [3], the “fraction of imaged embryos annotated” value came to 0.583. Besides, the “pronephric angle neck segment” value in assay [4] is 0.9834 ± 0.0086.

Take `O=c1[nH]cc(F)c(=O)[nH]1` [5-fluorouracil]: in assay [1], the glomerular separation amounted to 0.802 ± 0.22. This molecule yielded a glomerular width in assay [2] of 1.02 ± 0.042. In addition, the “fraction of imaged embryos annotated” value in assay [3] is 0.75. Further, in assay [4], the “pronephric angle neck segment” value was 1.024 ± 0.0061.

The molecule `CCN(CC)CCOC(=O)C1(C2CCCCC2)CCCCC1` [Dicyclomine hydrochloride] returned a glomerular separation in assay [1] of 1.3 ± 0.41. Moreover, the glomerular width in assay [2] was determined as 1.12 ± 0.03. For the same molecule, the “fraction of imaged embryos annotated” value in assay [3] was 0.727. The “pronephric angle neck segment” value in assay [4] is 1.16 ± 0.077.

In the case of `CC1=Nc2ccc(Cl)cc2S(=O)(=O)N1` [Diazoxide], the glomerular separation in assay [1] was 0.743 ± 0.26. In assay [2], this molecule returned a glomerular width of 1.03 ± 0.029. Moreover, the “fraction of imaged embryos annotated” value in assay [3] came to 0.833. Also, the “pronephric angle neck segment” value in assay [4] came to 0.942 ± 0.035.

Consider `CC1(C)S[C@@H]2[C@H](NC(=O)Cc3ccccc3)C(=O)N2[C@H]1C(=O)O` [Benzylpenicillin sodium], for which the glomerular separation in assay [1] stood at 0.915 ± 0.33. Further, in assay [2], the glomerular width worked out at 1.02 ± 0.014. Also, the “fraction of imaged embryos annotated” value in assay [3] came out at 0.833. Moreover, the “pronephric angle neck segment” value in assay [4] was 1.017 ± 0.0055.

With `CC1(C)S[C@@H]2[C@H](NC(=O)[C@H](N)c3ccccc3)C(=O)N2[C@H]1C(=O)O` [Ampicillin trihydrate], the glomerular separation in assay [1] is 0.924 ± 0.41. The same molecule displayed a glomerular width in assay [2] of 1.03 ± 0.016. In addition, in assay [3], the “fraction of imaged embryos annotated” value turned out to be 0.917. Also, in assay [4], the “pronephric angle neck segment” value amounted to 1.03 ± 0.025.

In assay [1], `NC(=O)c1ncn([C@@H]2O[C@H](CO)[C@@H](O)[C@H]2O)n1` [Ribavirin] gave a glomerular separation of 0.913 ± 0.3. Besides, the glomerular width in assay [2] is 0.965 ± 0.025. In assay [3], the “fraction of imaged embryos annotated” value worked out at 0.75. In addition, the “pronephric angle neck segment” value in assay [4] was found to be 0.985 ± 0.017.

In assay [1], `CC(C)(C#N)c1cc(Cn2cncn2)cc(C(C)(C)C#N)c1` [Anastrozole] had a glomerular separation of 1.2 ± 0.37. This molecule also yielded a glomerular width in assay [2] of 1.059 ± 0.0058. Besides, in assay [3], the “fraction of imaged embryos annotated” value amounted to 0.75. The “pronephric angle neck segment” value in assay [4] was 1.04 ± 0.062.

Molecule `CCC[C@@H]1C[C@@H](C(=O)N[C@@H]([C@H]2O[C@H](SC)[C@H](O)[C@@H](O)[C@H]2O)[C@@H](C)O)N(C)C1` [Lincomycin hydrochloride] returned a glomerular separation in assay [1] of 0.865 ± 0.33. The glomerular width in assay [2] is 0.984 ± 0.037. The “fraction of imaged embryos annotated” value in assay [3] amounted to 0.917. The “pronephric angle neck segment” value in assay [4] was determined as 0.9548 ± 0.0043.

`Cn1c(=O)c2c(ncn2CC(=O)O)n(C)c1=O` [Acefylline] returned a glomerular separation in assay [1] of 1.12 ± 0.41. In addition, in assay [2], the glomerular width came to 1 ± 0.029. Moreover, in assay [3], the “fraction of imaged embryos annotated” value worked out at 0.917. For the same molecule, in assay [4], the “pronephric angle neck segment” value stood at 1.02 ± 0.035.

As for `CCCCOc1ccc(CC(=O)NO)cc1` [Bufexamac], the glomerular separation in assay [1] came out at 1.11 ± 0.37. In assay [2], this molecule gave a glomerular width of 1.015 ± 0.0014. For the same molecule, in assay [3], the “fraction of imaged embryos annotated” value is 0.75. In assay [4], the “pronephric angle neck segment” value was 0.9927 ± 0.0019.

`CC(=O)OC(C)C[N+](C)(C)C` (configuration not stated) [Methacholine chloride] had a glomerular separation in assay [1] of 0.765 ± 0.28. The glomerular width in assay [2] was 1.08 ± 0.0033. Moreover, the “fraction of imaged embryos annotated” value in assay [3] came to 0.833. Also, the “pronephric angle neck segment” value in assay [4] turned out to be 0.972 ± 0.011.

As to `NS(=O)(=O)c1cc2c(cc1C(F)(F)F)NCNS2(=O)=O` [Hydroflumethiazide], the glomerular separation in assay [1] worked out at 0.97 ± 0.25. Besides, the glomerular width in assay [2] amounted to 1.07 ± 0.035. In addition, in assay [3], the “fraction of imaged embryos annotated” value stood at 0.727. Further, the “pronephric angle neck segment” value in assay [4] amounted to 1.04 ± 0.14.

Turning to `CC(C)/N=c1\cc2n(-c3ccc(Cl)cc3)c3ccccc3nc-2cc1Nc1ccc(Cl)cc1` [Clofazimine], the glomerular separation in assay [1] is 1.02 ± 0.29. The glomerular width in assay [2] worked out at 1.06 ± 0.056. Besides, the “fraction of imaged embryos annotated” value in assay [3] amounted to 0.75. The “pronephric angle neck segment” value in assay [4] amounted to 0.961 ± 0.0097.

As for `CC(C)(Oc1ccc(CCNC(=O)c2ccc(Cl)cc2)cc1)C(=O)O` [Bezafibrate], the glomerular separation in assay [1] is 0.842 ± 0.27. Further, the glomerular width in assay [2] amounted to 0.988 ± 0.072. In addition, the “fraction of imaged embryos annotated” value in assay [3] worked out at 0.917. Further, in assay [4], the “pronephric angle neck segment” value was determined as 0.966 ± 0.0086.

Turning to `CC1CCc2c(N3CCC(O)CC3)c(F)cc3c(=O)c(C(=O)O)cn1c23` (configuration not stated) [Nadifloxacin], the glomerular separation in assay [1] worked out at 1.13 ± 0.33. For the same molecule, the glomerular width in assay [2] is 1.01 ± 0.031. The “fraction of imaged embryos annotated” value in assay [3] is 0.917. In assay [4], the “pronephric angle neck segment” value came out at 1.04 ± 0.029.

`Cc1c(N)c(=O)n(-c2ccccc2)n1C` [Ampyrone] had a glomerular separation in assay [1] of 0.975 ± 0.3. In addition, the glomerular width in assay [2] is 1.01 ± 0.031. The “fraction of imaged embryos annotated” value in assay [3] was 0.917. In addition, the “pronephric angle neck segment” value in assay [4] came to 0.97 ± 0.0034.

Take `COc1ccc2c(c1)C(=O)N(CCc1ccc(S(=O)(=O)NC(=O)NC3CCCCC3)cc1)C(=O)C2(C)C` [Gliquidone]: the glomerular separation in assay [1] is 1.07 ± 0.54. In assay [2], this molecule displayed a glomerular width of 0.883 ± 0.011. Also, in assay [3], the “fraction of imaged embryos annotated” value turned out to be 1. For the same molecule, in assay [4], the “pronephric angle neck segment” value came to 1.12 ± 0.039.
